Activity calls are given as the source filed them. The calls were made as follows: active = hit-call score of the fitted dose curve at least 0.9, where 1 is the maximum; inactive = score below 0.9.

One assay deals with Heat shock factor protein 1 (Homo sapiens) (UniProt Q00613). Kind of assay: ATG_HSE_CIS: Attagene CIS-FACTORIAL HepG2 Assay for human Heat Shock Transcription Factor 1 (HSE) (AID 2282953). Conditions: HepG2 HSE cis-reporter, Attagene RNA transcription; actives raise or lower the signal. A digest of the protocol: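 Endogenous transcription factor activity captured via cis-promoter reporter units transfected into HepG2; treatment lasted 24 h. Fluorescence intensity of reporter fragments analysed with bidirectional curve fitting, DMSO baseline.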
Heat shock factor protein 1 (Homo sapiens), sequence (Q00613 whole entry, looked up, the tested form may be a part): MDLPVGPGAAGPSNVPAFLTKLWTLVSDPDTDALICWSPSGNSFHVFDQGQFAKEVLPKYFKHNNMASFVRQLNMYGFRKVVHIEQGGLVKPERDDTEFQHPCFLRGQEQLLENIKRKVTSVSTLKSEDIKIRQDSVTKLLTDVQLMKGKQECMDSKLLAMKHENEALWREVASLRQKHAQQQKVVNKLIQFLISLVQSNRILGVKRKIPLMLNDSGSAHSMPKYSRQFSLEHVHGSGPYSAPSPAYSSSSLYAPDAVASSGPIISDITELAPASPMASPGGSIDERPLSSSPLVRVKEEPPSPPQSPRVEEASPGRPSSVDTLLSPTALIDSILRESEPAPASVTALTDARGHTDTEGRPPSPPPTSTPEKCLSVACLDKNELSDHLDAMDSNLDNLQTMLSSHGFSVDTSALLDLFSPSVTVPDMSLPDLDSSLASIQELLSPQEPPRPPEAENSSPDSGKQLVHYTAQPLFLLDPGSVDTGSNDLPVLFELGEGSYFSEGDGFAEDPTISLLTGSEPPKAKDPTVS
With `CC(C)=CCC[C@H](C)CCO`, the call was inactive.

In the case of `CCCCC/C=C\C/C=C\CCCCCCCC(=O)OC`, the AC50 was 153 µM (active).

For `S=C(NC1CCCCC1)NC1CCCCC1`, the call was inactive.

Consider `Cc1cccc(OCCOc2cccc(C)c2)c1`, for which the compound was classed as inactive.

Regarding `O=S(=O)(Oc1ccc(Cl)cc1Cl)c1ccccc1`, the result was inactive.

In the case of `CC(C)CCCC(C)CC=O` (configuration not stated), the compound was called inactive.

With `CC(C)(C)C(=O)CCc1ccc(Cl)cc1`, the outcome was inactive.

As to `O=CN1CCCCC1`, the compound was called inactive.

With `O=Cc1ccc(CO)o1`, the compound was called inactive.

On to `CO[Si](CCC1CCC2OC2C1)(OC)OC` (configuration not stated), for which the result was inactive.

Take `N#[N+]c1ccc2c(S(=O)(=O)[O-])cccc2c1O`: the call was inactive.

For `N[C@H]1C(O)O[C@H](CO)[C@H](O)[C@@H]1O` (some centres not stated), the compound was classed as inactive.

On to `O=C(c1ccccc1)c1ccc(O)c(O)c1O`, for which the compound was classed as inactive.

Regarding `Cc1cccc(C(=O)O)c1`, the compound was called inactive.

Regarding `COC(=O)c1c(C)cc(O)c(C)c1O`, the compound was classed as inactive.

Turning to `Cc1cc(C)c(C)c(O)c1`, the compound was called inactive.

In the case of `O=S1(=O)OC(c2ccc(O)cc2)(c2ccc(O)cc2)c2ccccc21`, the outcome was inactive.

Turning to `CCN(Cc1cccc(S(=O)(=O)O)c1)c1ccc(C(=C2C=CC(=[N+](CC)Cc3cccc(S(=O)(=O)[O-])c3)C=C2)c2ccccc2)cc1`, the AC50 is 83 µM (active).

Regarding `O=C(Nc1ccccc1)c1ccccc1O`, the compound was called inactive.

Consider `CC(=O)NS(=O)(=O)c1ccc(N)cc1`, for which the call was inactive.

Consider `CCO[Si](CCCN=C=O)(OCC)OCC`, for which the outcome was inactive.

On to `C=C(C)CCO`, for which the result was inactive.

Turning to `CCCCCCCCCCc1ccccc1`, the outcome was inactive.

Take `CCCCCCC(O)CO` (configuration not stated): the compound was classed as inactive.

`CCOC(=O)[C@H](C)O`: the compound was classed as inactive.

On to `CC(=O)OCCC1CCCCC1`, for which the call was inactive.

As for `O=C1CCCC(=O)O1`, the compound was classed as inactive.

On to `CCCCC(CC)CCC(CC(C)C)OS(=O)(=O)O` (configuration not stated), for which the compound was classed as inactive.

Regarding `CC(CC=O)c1ccccc1` (configuration not stated), the result was inactive.

On to `CC1=CC[C@H]2C[C@@H]1C2(C)C`, for which the compound was called inactive.

Consider `O=C1c2cccc(O)c2C(=O)c2c(O)cc(CO)cc21`, for which the compound was classed as inactive.

Turning to `C(=CC=Nc1ccccc1)C=CNc1ccccc1`, the call was inactive.

Consider `C#CC1(O)CC[C@H]2[C@@H]3CCC4=CCCC[C@@H]4[C@H]3CC[C@@]21C` (some centres not stated), for which the compound was classed as inactive.

On to `COc1cc(NC(=O)CC(C)=O)c(OC)cc1Cl`, for which the result was inactive.

`CNC(=S)N(C)C`: the call was inactive.

In the case of `O=c1n(CCO)c(=O)n(CCO)c(=O)n1CCO`, the compound was classed as inactive.

As to `CC(=O)C=CC1C(C)=CCC(C)C1(C)C` (configuration not stated), the outcome was inactive.

Consider `C=C(C)[C@H]1CC=C(C)CC1`, for which the compound was classed as inactive.

System in the next assay: not listed separately
Kind of assay: ATG_MRE_CIS: Attagene CIS-FACTORIAL HepG2 Assay for human Metal Responsive Element (MRE) (AID 2282954). Conditions: HepG2 MRE cis-reporter transcription, Attagene multiplex; actives raise or lower the signal. The procedure, abridged: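 Cells were transfected with cis-promoter reporter transcription units, then dosed for 24 h. RNA was reverse-transcribed, amplified, fluorescently labelled and resolved by capillary electrophoresis, and activity was fitted in both directions relative to DMSO.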
Regarding `CC(C)=CCC[C@H](C)CCO`, the compound was called inactive.

As for `CCCCC/C=C\C/C=C\CCCCCCCC(=O)OC`, the result was inactive.

`S=C(NC1CCCCC1)NC1CCCCC1`: the outcome was inactive.

On to `Cc1cccc(OCCOc2cccc(C)c2)c1`, for which the result was inactive.

With `O=S(=O)(Oc1ccc(Cl)cc1Cl)c1ccccc1`, the AC50 was 32.8 µM (active).

Regarding `CC(C)CCCC(C)CC=O` (configuration not stated), the compound was classed as inactive.

As for `CC(C)(C)C(=O)CCc1ccc(Cl)cc1`, the outcome was inactive.

As for `O=CN1CCCCC1`, the call was inactive.

For the compound `O=Cc1ccc(CO)o1`, the outcome was inactive.

`CO[Si](CCC1CCC2OC2C1)(OC)OC` (configuration not stated): the result was inactive.

As to `N#[N+]c1ccc2c(S(=O)(=O)[O-])cccc2c1O`, the outcome was inactive.

In the case of `Cc1cc(=O)n(-c2ccccc2)n1C`, the result was inactive.

As for `N[C@H]1C(O)O[C@H](CO)[C@H](O)[C@@H]1O` (some centres not stated), the result was inactive.

As to `O=C(c1ccccc1)c1ccc(O)c(O)c1O`, the outcome was inactive.

With `Cc1cccc(C(=O)O)c1`, the result was inactive.

In the case of `COC(=O)c1c(C)cc(O)c(C)c1O`, the compound was called inactive.

On to `Cc1cc(C)c(C)c(O)c1`, for which the result was inactive.

Take `O=S1(=O)OC(c2ccc(O)cc2)(c2ccc(O)cc2)c2ccccc21`: the call was inactive.

In the case of `CCN(Cc1cccc(S(=O)(=O)O)c1)c1ccc(C(=C2C=CC(=[N+](CC)Cc3cccc(S(=O)(=O)[O-])c3)C=C2)c2ccccc2)cc1`, the outcome was inactive.

In the case of `O=C(Nc1ccccc1)c1ccccc1O`, the outcome was inactive.

Turning to `CC(=O)NS(=O)(=O)c1ccc(N)cc1`, the call was inactive.

For `CCO[Si](CCCN=C=O)(OCC)OCC`, the outcome was inactive.

Regarding `C=C(C)CCO`, the call was inactive.

As for `CCCCCCCCCCc1ccccc1`, the outcome was inactive.

As for `CCCCCCC(O)CO` (configuration not stated), the compound was called inactive.

Regarding `CCOC(=O)[C@H](C)O`, the compound was called inactive.

Take `CC(=O)OCCC1CCCCC1`: the compound was classed as inactive.

As for `O=C1CCCC(=O)O1`, the compound was called inactive.

As to `CCCCC(CC)CCC(CC(C)C)OS(=O)(=O)O` (configuration not stated), the result was inactive.

In the case of `CC(CC=O)c1ccccc1` (configuration not stated), the AC50 is 104 µM (active).

Take `CC1=CC[C@H]2C[C@@H]1C2(C)C`: the result was inactive.

Take `O=C1c2cccc(O)c2C(=O)c2c(O)cc(CO)cc21`: the compound was called inactive.

Regarding `C(=CC=Nc1ccccc1)C=CNc1ccccc1`, the call was inactive.

For `C#CC1(O)CC[C@H]2[C@@H]3CCC4=CCCC[C@@H]4[C@H]3CC[C@@]21C` (some centres not stated), the result was inactive.

Turning to `COc1cc(NC(=O)CC(C)=O)c(OC)cc1Cl`, the outcome was inactive.

For `CNC(=S)N(C)C`, the result was inactive.

As to `COc1ccc(-c2coc3cc(O)ccc3c2=O)cc1`, the outcome was inactive.

Take `O=c1n(CCO)c(=O)n(CCO)c(=O)n1CCO`: the compound was called inactive.

As for `CC(=O)C=CC1C(C)=CCC(C)C1(C)C` (configuration not stated), the result was inactive.

For `C=C(C)[C@H]1CC=C(C)CC1`, the call was inactive.

System in another assay: not listed separately
Kind of assay: ATG_PBREM_CIS: Attagene CIS-FACTORIAL HepG2 Assay for human Phenobarbital-responsive Enhancer Module (PBREM) (AID 2282955). Conditions: HepG2 PBREM cis-reporter, Attagene multiplexed transcription; actives raise or lower the signal. A digest of the protocol:
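HepG2, transient MRTU transfection, 24 h dosing; RNA → oligo(dT) RT → PCR → 6-FAM extension → HpaI → CE. Bidirectional fit vs DMSO.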
Regarding `CCCCC/C=C\C/C=C\CCCCCCCC(=O)OC`, the result was inactive.

Consider `S=C(NC1CCCCC1)NC1CCCCC1`, for which the result was inactive.

As for `Cc1cccc(OCCOc2cccc(C)c2)c1`, the result was inactive.

Regarding `O=S(=O)(Oc1ccc(Cl)cc1Cl)c1ccccc1`, the AC50 is 7.97 µM (active).

`CC(C)(C)C(=O)CCc1ccc(Cl)cc1`: the outcome was inactive.

Consider `O=CN1CCCCC1`, for which the result was inactive.

For the compound `O=Cc1ccc(CO)o1`, the outcome was inactive.

Turning to `CO[Si](CCC1CCC2OC2C1)(OC)OC` (configuration not stated), the outcome was inactive.

`N#[N+]c1ccc2c(S(=O)(=O)[O-])cccc2c1O`: the outcome was inactive.

`Cc1cc(=O)n(-c2ccccc2)n1C`: the outcome was inactive.

As to `N[C@H]1C(O)O[C@H](CO)[C@H](O)[C@@H]1O` (some centres not stated), the outcome was inactive.

With `Cc1cccc(C(=O)O)c1`, the outcome was inactive.

As for `Cc1cc(C)c(C)c(O)c1`, the outcome was inactive.

Consider `O=S1(=O)OC(c2ccc(O)cc2)(c2ccc(O)cc2)c2ccccc21`, for which the outcome was inactive.

On to `CCN(Cc1cccc(S(=O)(=O)O)c1)c1ccc(C(=C2C=CC(=[N+](CC)Cc3cccc(S(=O)(=O)[O-])c3)C=C2)c2ccccc2)cc1`, for which the outcome was inactive.

With `CC(=O)NS(=O)(=O)c1ccc(N)cc1`, the outcome was inactive.

With `CCO[Si](CCCN=C=O)(OCC)OCC`, the outcome was inactive.

In the case of `CCCCCCC(O)CO` (configuration not stated), the outcome was inactive.

For `CCOC(=O)[C@H](C)O`, the result was inactive.

Regarding `CC(=O)OCCC1CCCCC1`, the result was inactive.

As for `O=C1CCCC(=O)O1`, the result was inactive.

On to `CCCCC(CC)CCC(CC(C)C)OS(=O)(=O)O` (configuration not stated), for which the outcome was inactive.

As to `CC(CC=O)c1ccccc1` (configuration not stated), the outcome was inactive.

For the compound `O=C1c2cccc(O)c2C(=O)c2c(O)cc(CO)cc21`, the result was inactive.

Consider `C(=CC=Nc1ccccc1)C=CNc1ccccc1`, for which the result was inactive.

For the compound `COc1cc(NC(=O)CC(C)=O)c(OC)cc1Cl`, the result was inactive.

Take `CNC(=S)N(C)C`: the outcome was inactive.

For the compound `O=c1n(CCO)c(=O)n(CCO)c(=O)n1CCO`, the outcome was inactive.

`CC(=O)C=CC1C(C)=CCC(C)C1(C)C` (configuration not stated): the result was inactive.

As a reminder, the AC50 is the concentration at which the activity in the assay is half-maximal.

(Values after PubChem BioAssay (EPA / NIEHS).)
